Test results as given in PubChem BioAssay (Tox21).
Inconclusive results are not listed. Activity calls are given as the source filed them. Unless noted, the call rests on the fitted dose curve; in most records, active means well fitted curve in the direction sought with a large enough effect in the repeat runs; inconclusive means weak or mixed curves; inactive means no such curve, though single readings can be large; an effect the other way counts as inactive or inconclusive.

Columns and labels:
[1] = qHTS assay for small molecules that induce genotoxicity in human embryonic kidney cells expressing luciferase-tagged ATAD5 (AID 651632); further: nearly all actives have a fitted effect of over 15% in size
In short: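 Luminescence read-out: after 16 hr compound exposure at 37C, ATAD5-luciferase HEK293T cells received Amplite, 30 min RT, then CCD imaging. A rise in signal marks genotoxic stress.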

[2] = qHTS assay for small molecule agonists of the p53 signaling pathway - cell viability (AID 651633; calls by dose curve;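 further: p53RE-bla HCT reporter cells with a stable beta-lactamase p53 reporter; series mostly up to about 83 µM; nearly all actives have a fitted effect of over 30% in size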)
In short: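 p53RE-bla cells, seeded at 4,000 per well and rested 5 h at 37 C/5% CO2, received compounds in DMSO for 16 h at 37 C. CellTiter-Glo was then added, and luminescence was read after 30 min at room temperature to gauge cytotoxicity.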

[3] = qHTS assay for small molecules that induce genotoxicity in human embryonic kidney cells expressing luciferase-tagged ATAD5 - cell viability (AID 651634; calls by dose curve; further: nearly all actives have a fitted effect of over 25% in size)
In short: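 HEK293T ATAD5-luc cells, 2,000/well; compound 15.5 hr, 37C/5% CO2; CellTiter-Fluor 30 min, 37C; fluorescence read.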

[4] = qHTS assay for small molecule disruptors of the mitochondrial membrane potential - cell viability (AID 720634; calls by dose curve;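 further: human HepG2 liver cancer cells; series mostly up to about 83 µM; nearly all actives have a fitted effect of over 20% in size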)
In short: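 Luminescence from CellTiter-Glo (ATP content) gave viability in HepG2 cells, read in the same wells as the MMP dye assay after 1 hr compound exposure at 37 C.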

[5] = qHTS assay for small molecule disruptors of the mitochondrial membrane potential (AID 720635); further: potency means the concentration at half of the fitted maximal effect
In short: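 HepG2 cells (2,000/well) attached overnight at 37C, then took compound for 1 hr at 37C, 5% CO2. Mito-MPS dye was added for 30 min; fluorescence was read at 490/535 nm (monomers) and 540/590 nm (aggregates).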

[6] = qHTS assay to test for compound auto fluorescence at 590 nm (red) in HepG2 cells (AID 720674)
In short: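 Compound auto-fluorescence is scored relative to Rose Bengal sodium, measured at 540/590 nm in live HepG2 cultures after 1 hr compound contact (37 C, 5% CO2).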

[7] = qHTS assay to test for compound auto fluorescence at 535 nm (green) in HepG2 cells (AID 720675)
[8] = qHTS assay to test for compound auto fluorescence at 460 nm (blue) in HEK293 cells (AID 720678)
In short: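 Intrinsic compound fluorescence is recorded in live HEK293 cultures after overnight incubation at 37C, 5% CO2, using excitation 405 nm and emission 460 nm. Values are referenced to triamterene.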

[9] = qHTS assay to test for compound auto fluorescence at 590 nm (red) in HEK293 cells (AID 720679)
In short: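 Red autofluorescence, HEK293 cells: 2,000 cells/well; attach 4-5 hr 37C; add 23 nL cpd or DMSO; incubate o/n 37C 5% CO2; read Ex540/Em590; Rose Bengal sodium reference.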

[10] = qHTS assay to test for compound auto fluorescence at 535 nm (green) in HEK293 cells (AID 720680)
[11] = qHTS assay to test for compound auto fluorescence at 460 nm (blue) in HEK293 cell free culture (AID 720681)
In short: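 Test compounds were pinned into cell-free culture medium (DMEM with 10% FBS) and fluorescence was read directly at Ex/Em 405/460 nm. Signals were expressed as fluorescence equivalents of triamterene, with DMSO vehicle as control.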

[12] = qHTS assay to test for compound auto fluorescence at 535 nm (green) in HEK293 cell free culture (AID 720682)
In short: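 DMEM + 10% FBS, cell-free; cpd or DMSO pinned in; Ex485/Em535 read; output as fluorescein-equivalent signal.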

[13] = qHTS assay to test for compound auto fluorescence at 590 nm (red) in HEK293 cell free culture (AID 720683)
In short: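 Tox21 10K library compounds were pinned into cell-free DMEM with 10% FBS and fluorescence was read at excitation 540 nm. Activity is expressed as Rose Bengal sodium equivalency.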

[14] = qHTS assay to test for compound auto fluorescence at 535 nm (green) in HepG2 cell free culture (AID 720686)
[15] = qHTS assay to test for compound auto fluorescence at 460 nm (blue) in HepG2 cells (AID 720687)
In short: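 Cells (2,000/well in MEM with 10% FBS) attached overnight at 37 C, then were exposed to compound or DMSO for 1 hr at 37 C, 5% CO2. Fluorescence read at Ex/Em 405/460 nm, expressed as triamterene-equivalent signal.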

[16] = qHTS assay to test for compound auto fluorescence at 590 nm (red) in HepG2 cell free culture (AID 720684)
In short: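 Ex 540 / Em 590 nm read of compound in cell-free MEM (10% FBS). Rose Bengal sodium reference.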

[17] = qHTS assay to test for compound auto fluorescence at 460 nm (blue) in HepG2 cell free culture (AID 720685)
In short: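 Cell-free plates of MEM plus 10% FBS received 23 nL compound or DMSO vehicle; blue-channel (405/460 nm) intensity scored against triamterene as reference fluorophore.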

[18] = target: Glucocorticoid receptor (Homo sapiens) (UniProt P04150); assay: qHTS assay to identify small molecule agonists of the glucocorticoid receptor (GR) signaling pathway (AID 720691; active means well fitted activation curve with a large enough effect in the signal ratio in the repeat runs, not every such curve was filed as active; the % refers to the signal ratio)
In short: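 HeLa GR-bla reporter line; cells pre-incubated 4 h, compound in DMSO 18 h at 37 C; LiveBLAzer B/G FRET substrate 2 h RT; fluorescence intensity read-out.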

[19] = target: Glucocorticoid receptor (Homo sapiens) (UniProt P04150); assay: qHTS assay to identify small molecule antagonists of the glucocorticoid receptor (GR) signaling pathway (AID 720692; active means well fitted inhibition curve with a large enough effect in the signal ratio in the repeat runs, not every such curve was filed as active; the % refers to the signal ratio)
In short: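 Read-out: beta-lactamase FRET substrate fluorescence, 2 h at room temperature, in HeLa cells stably carrying a GRE-driven bla reporter. Compounds were co-incubated with 5 nM dexamethasone agonist (final) for 18 h at 37 C.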
On the % scale 0 is the no-effect control and ±100 the full control effect.

Sequence of Glucocorticoid receptor (Homo sapiens) (P04150 whole entry, looked up): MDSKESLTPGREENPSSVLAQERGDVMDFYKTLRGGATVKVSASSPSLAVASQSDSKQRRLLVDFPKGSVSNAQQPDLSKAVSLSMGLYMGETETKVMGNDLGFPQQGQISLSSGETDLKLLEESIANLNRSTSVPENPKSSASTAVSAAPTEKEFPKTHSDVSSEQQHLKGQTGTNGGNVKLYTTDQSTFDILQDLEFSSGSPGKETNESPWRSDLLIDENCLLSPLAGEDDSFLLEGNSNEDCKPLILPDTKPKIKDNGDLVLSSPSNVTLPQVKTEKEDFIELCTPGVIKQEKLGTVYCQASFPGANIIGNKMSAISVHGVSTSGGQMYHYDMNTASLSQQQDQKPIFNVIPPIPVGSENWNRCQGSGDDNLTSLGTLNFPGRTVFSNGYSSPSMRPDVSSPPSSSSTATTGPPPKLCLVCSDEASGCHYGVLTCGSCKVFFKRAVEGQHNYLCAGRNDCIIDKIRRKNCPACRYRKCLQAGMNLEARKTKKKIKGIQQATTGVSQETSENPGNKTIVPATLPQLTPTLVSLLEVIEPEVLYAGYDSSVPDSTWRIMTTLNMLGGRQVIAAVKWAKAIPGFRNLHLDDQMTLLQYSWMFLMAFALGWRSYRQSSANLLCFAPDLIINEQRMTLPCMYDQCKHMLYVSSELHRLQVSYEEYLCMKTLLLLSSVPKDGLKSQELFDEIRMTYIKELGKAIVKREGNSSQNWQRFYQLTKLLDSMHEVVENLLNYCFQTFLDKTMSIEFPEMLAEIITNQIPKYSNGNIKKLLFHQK

CCC(C)(C)C1CCC(=O)CC1
inactive: outcome [1] | outcome [2] | Potency [3] | outcome [4] | Potency [5] | outcome [6] | outcome [7] | outcome [8] | outcome [9] | outcome [10] | outcome [11] | outcome [12] | outcome [13] | outcome [14] | outcome [15]

Cc1cc(O)c2c(c1)C(=O)c1cccc(O)c1C2=O
inactive: outcome [1] | outcome [2] | Potency [3] | outcome [4] | outcome [6] | outcome [7] | outcome [8] | outcome [9] | outcome [10] | outcome [11] | outcome [12] | outcome [13] | outcome [16] | outcome [17] | outcome [14] | outcome [15] | Potency [18]

CC(C)(C)NCCO
inactive: outcome [1] | outcome [2] | Potency [3] | outcome [4] | outcome [6] | outcome [7] | outcome [8] | outcome [9] | outcome [10] | outcome [11] | outcome [12] | outcome [13] | outcome [14] | outcome [15] | Potency [18] | outcome [19]

C[CH2][Ge]([Cl])([CH2]C)[CH2]C
inactive: outcome [1] | outcome [2] | Potency [3] | outcome [4] | outcome [6] | outcome [7] | outcome [8] | outcome [9] | outcome [10] | outcome [11] | outcome [12] | outcome [13] | outcome [16] | outcome [17] | outcome [14] | outcome [15]

CC(=O)c1ccc(OCC(=O)N2CCCCC2)cc1
inactive: outcome [1] | outcome [2] | Potency [3] | outcome [4] | Potency [5] | outcome [7] | outcome [8] | outcome [9] | outcome [10] | outcome [11] | outcome [12] | outcome [13] | outcome [16] | outcome [14] | outcome [15] | Potency [18] | outcome [19]

NCCc1ccn[nH]1
inactive: outcome [1] | outcome [2] | Potency [3] | outcome [4] | Potency [5] | fluorescence, relative to Rose Bengal [6] 0.0089% [at 18.6 µM] | fluorescence, % of fluorescein control [7] 0.0074% [at 18.6 µM] | fluorescence, % of fluorescent control [9] 0.131% [at 18.6 µM] | fluorescence, % of fluorescein [10] -0.0168% [at 18.6 µM] | fluorescence, % of fluorescent control [11] -0.0158% [at 18.6 µM] | activity change [12] 0.0838% [at 18.6 µM] | fluorescence, % of fluorescent control [13] -0.0073% [at 18.6 µM] | fluorescence, % of fluorescent control [17] -0.0614% [at 18.6 µM] | fluorescence, % of fluorescein control [14] -0.0021% [at 18.6 µM] | outcome [19]

O=C(O)C(=O)Nc1cccc(-c2nn[nH]n2)c1
inactive: outcome [1] | outcome [2] | Potency [3] | outcome [4] | Potency [5] | outcome [6] | outcome [7] | outcome [8] | outcome [9] | outcome [10] | outcome [11] | outcome [12] | outcome [13] | outcome [16] | outcome [17] | outcome [14] | outcome [15] | Potency [18] | outcome [19]

O=C(COCCOCCOCC(=O)Nc1c(I)cc(I)c(C(=O)O)c1I)Nc1c(I)cc(I)c(C(=O)O)c1I
inactive: outcome [1] | outcome [2] | Potency [3] | outcome [4] | outcome [6] | outcome [7] | outcome [8] | outcome [9] | outcome [10] | outcome [11] | outcome [12] | outcome [13] | outcome [16] | outcome [14] | outcome [15] | Potency [18]

O=P(O)(O)OCC(O)CO (stereo not given)
inactive: outcome [1] | outcome [2] | Potency [3] | outcome [4] | Potency [5] | outcome [6] | outcome [7] | outcome [8] | outcome [9] | outcome [10] | outcome [11] | outcome [12] | outcome [13] | outcome [16] | outcome [17] | outcome [14] | outcome [15]

C[Si]1(C)N[Si](C)(C)N[Si](C)(C)N1
inactive: outcome [1] | outcome [2] | Potency [3] | outcome [4] | outcome [6] | outcome [8] | outcome [9] | outcome [10] | outcome [11] | outcome [12] | outcome [13] | outcome [16] | outcome [17] | outcome [14] | outcome [15]
active: Potency [5] 27.3 µM

CCC(=O)c1ccc(O)cc1
inactive: outcome [1] | outcome [2] | Potency [3] | outcome [4] | outcome [6] | outcome [7] | outcome [8] | outcome [9] | outcome [10] | outcome [11] | outcome [12] | outcome [13] | outcome [16] | outcome [17] | outcome [14] | Potency [18] | outcome [19]

NC(=O)C1(N2CCCCC2)CCN(CCCC(=O)c2ccc(F)cc2)CC1
inactive: outcome [1] | outcome [2] | Potency [3] | outcome [4] | Potency [5] | outcome [6] | outcome [9] | outcome [10] | outcome [11] | outcome [12] | outcome [13] | outcome [17] | outcome [14] | Potency [18]

C=CCOCC(CO)(COCC=C)COCC=C
inactive: outcome [1] | outcome [2] | Potency [3] | outcome [4] | Potency [5] | outcome [6] | outcome [8] | outcome [9] | outcome [10] | outcome [11] | outcome [12] | outcome [13] | outcome [16] | outcome [17] | outcome [14] | outcome [15] | Potency [18] | outcome [19]

CNC(=O)C(c1ccccc1)c1ccccc1
inactive: outcome [1] | outcome [2] | Potency [3] | outcome [4] | outcome [6] | outcome [7] | outcome [8] | outcome [9] | outcome [10] | outcome [11] | outcome [12] | outcome [13] | outcome [16] | outcome [17] | outcome [14] | Potency [18] | outcome [19]
